The panel holds about 83,000 compounds, 20% with a hit somewhere; the sample as a whole holds those more often.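 Values shown are percent growth following 48 h exposure of cells in 96-well plates to a single concentration of compound; below 10 was considered active.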 Values without a mark were called inactive. The source made the active and inactive calls.
System: MDA-MB-468 breast
Assay: NCI-60 one-dose screen, 48 h (100 = growth as untreated, 0 = no growth, -100 = all killed)
Settings: 10 µM unless noted

Row | SMILES | growth
1 | Cc1oc2c(C(=O)N/N=C\c3ccc(O)cc3O)c[nH]c2c1C | -11.8% (active)
2 | O=C(Cc1ccc(F)c(F)c1)Nc1cc(C2(C(F)(F)F)CC2)nn1Cc1ccccc1 | -33.1% (active)
3 | COc1ccc(/C(=C\c2ccc3c(c2)OCO3)C(=O)Nc2nc3ccccc3s2)cc1OC | 90.5%
4 | COc1ccc(-c2cc3c(nn2)-c2ccccc2C3=O)cc1 | -4.8% (active)
5 | N#C/C(=C\c1ccc(-c2ccc(F)cc2)o1)c1nc(-c2ccco2)cs1 | -47.2% (active)
6 | Cc1cn(-c2cc(NC(=O)c3cccc(C#Cc4cccc5[nH]nc(N)c45)c3)cc(C(F)(F)F)c2)cn1 | 67.7%
7 | CCCC(=O)NC(c1ccc2c(c1)OCO2)c1cc(Cl)c2cccnc2c1O (stereo unspecified) | 7.89% (active)
8 | COc1cccc(/C=C/C(=O)Nc2cc(OC)c3c(c2)OCO3)c1 | 92.6%
9 | CN1CCN(Cc2ccc(NC(=O)c3cnc(F)c(C#Cc4cnc(N)c5ncccc45)c3)cc2C(F)(F)F)CC1 | -5.56% (active)
10 | CCCCCCCCNc1cc2c3c(c1)CCCN3CCC2 | -23% (active)
11 | CCOC(=O)c1c(C)n(-c2ccc(Cl)cc2)c2ccc(OC(=O)/C=C/c3ccccc3)cc12 | 22.9%
12 | CCCCN1C(=O)c2cccc3c(-c4ccc5c(c4)ncn5C4CCCCC4)ccc(c23)C1=O | 101%
13 | CCc1ccc2nc(NC(=O)Cc3csc(NC(=O)c4ccco4)n3)sc2c1 | -54.2% (active)
14 | C[C@H](c1nc2ccc(C#N)cc2[nH]1)[C@H]1CC[C@H]2[C@@H]3CCC4=CC(=O)CC[C@]4(C)[C@H]3CC[C@]12C | 15.6%
15 | CC(=O)N1N=C(c2ccc(Nc3ccnc4cc(Cl)ccc34)cc2)CC1c1ccc(Cl)cc1 (stereo unspecified) | 24.3%
16 | CC(C)(C)C(=O)/C=c1/[nH]c(=O)/c(=C/c2ccccc2O)s1 | 17.2%
17 | O=C(CN1C=NC2C(N3CCOCC3)=NC=NC21)c1ccc(Br)cc1 (stereo unspecified) | 99%
18 | Oc1c(CNCCNCc2cc(Cl)cc(Cc3ccccc3)c2O)cc(Cl)cc1Cc1ccccc1 | 24.2%
19 | O=S1(=O)c2ccccc2Oc2ccccc21 | 96.4%
20 | COc1cccc(CNCCN2C(=O)c3ccc4c5c(ccc(c35)C2=O)C(=O)N(CCNCc2cccc(OC)c2)C4=O)c1 | 89.9%
21 | COc1cc(F)c(/C=C/c2cc(/C=C/c3cc(OC)c(OC)cc3F)on2)cc1OC | 77.6%
22 | Cc1cn(-c2cc(NC(=O)c3cncc(C#Cc4cnc(N)c5ncccc45)c3)cc(C(F)(F)F)c2)cn1 | 67.3%
23 | O=C1Nc2ccc(Cl)cc2/C1=C/c1ccc[nH]1 | -19.6% (active)
24 | COc1cnc2c(c1)C(=O)c1c-2n(CCCn2ccnc2)c(=O)c2cc(Cl)ccc12 | -11.2% (active)
25 | COC(=O)c1nc(=S)[nH]c(C(=O)OC)c1C(=O)c1ccccn1 | 19.3%
26 | Nc1nc(Nc2ccccc2)n[nH]1 | 120%

— PubChem BioAssay (NCI)
